Among the test systems are NCI-H23 lung; NCI-H226 lung; NCI-H322M lung; HOP-62 NSCLC; NCI-H460 lung; HOP-92 NSCLC; NCI-H522 lung; A549/ATCC NSCLC; 786-0 renal; COLO 205 colon.
Holding throughout (test): NCI-60 one-dose screen, 48 h (100 = growth as untreated, 0 = no growth, -100 = all killed)
What all share (settings): 10 µM unless noted

Molecules are shown by their SMILES. This is part of a sample that, as a whole, favours compounds with a hit. Of some 83,000 tested, about 20% had one in any assay.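 Growth was measured after 48 h exposure to one concentration of compound in 96-well plates. Values under 10 count as active.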 Unmarked numbers belong to inactive results. Calls of active or inactive are those of the source.

As for `O=S(=O)(NCCCNc1cc(-c2cn(-c3ccccc3)nc2-c2cccc(O)c2)ccn1)c1ccccc1`, the growth was 65.9% in the test with NCI-H23 lung; 41.9% in the test on NCI-H226 lung; 60.4% in the test on NCI-H322M lung; 77.3% with HOP-62 NSCLC; 39% in the test with NCI-H460 lung; 45.2% in the test with HOP-92 NSCLC. Further, the growth was 52.5% in the test with NCI-H522 lung, 35.8% in the test on A549/ATCC NSCLC, 13.1% with 786-0 renal and -12.1% (active) in the test with COLO 205 colon.

Regarding `O=S(=O)(NCCCNc1cc(-c2cn(-c3ccccc3)nc2-c2ccccc2)ccn1)c1ccc(C(F)(F)F)cc1`, the growth is 58.7% with NCI-H23 lung; 54.3% in the test on NCI-H226 lung; 66.8% in the test with NCI-H322M lung; 82% in the test with HOP-62 NSCLC; 50.7% in the test with NCI-H460 lung; 32.2% in the test on HOP-92 NSCLC. Moreover, the growth was 72.1% in the test with NCI-H522 lung, 40.9% in the test on A549/ATCC NSCLC, 29% with 786-0 renal and 33.1% in the test with COLO 205 colon.

With `COc1cc(-c2cnc3nonc3n2)c(OC)c2c1OCO2`, the growth with NCI-H23 lung is 95.4%; with NCI-H226 lung it was 95.6%; in the test on NCI-H322M lung it was 90.9%; with HOP-62 NSCLC, 101%; with NCI-H460 lung, 102%; in the test with HOP-92 NSCLC, 97.9%. For the same molecule, the growth in the test with NCI-H522 lung was 78.7%; in the test on A549/ATCC NSCLC it was 94.1%; in the test on 786-0 renal, 104%; with COLO 205 colon it was 113%.

In the case of `COc1cnc2c(c1)C(=O)c1c-2n(CCCN2CCNCC2)c(=O)c2cc([N+](=O)[O-])ccc12`, the growth in the test on NCI-H23 lung is -63.6% (active); in the test on NCI-H226 lung, -59.4% (active); with NCI-H322M lung it was -72.2% (active); in the test on HOP-62 NSCLC, -67.2% (active); in the test on NCI-H460 lung, -42.3% (active); in the test on HOP-92 NSCLC it was 22.8%. For the same molecule, the growth was -48.2% (active) with NCI-H522 lung, -87.2% (active) in the test with A549/ATCC NSCLC, -85.8% (active) in the test on 786-0 renal and 14.4% in the test on COLO 205 colon.

Regarding `COc1ccc(/C=N\NC(=O)c2ccncc2)cc1O`, the growth in the test with NCI-H23 lung is 93.8%; with NCI-H226 lung it was 92.6%; in the test with NCI-H322M lung it was 99.3%; with HOP-62 NSCLC it was 93%; in the test on NCI-H460 lung it was 109%; with HOP-92 NSCLC, 92.9%. The growth in the test with NCI-H522 lung is 81.4%; with A549/ATCC NSCLC, 93.7%; in the test with 786-0 renal, 93.7%; with COLO 205 colon it was 110%.

Turning to `COc1ccc(S(=O)(=O)NCCNc2nccc(-c3c(-c4cccc([N+](=O)[O-])c4)nc4sccn34)n2)cc1`, the growth in the test with NCI-H23 lung is 93.1%; with NCI-H226 lung, 82.2%; in the test with NCI-H322M lung, 97.5%; in the test with HOP-62 NSCLC, 99.3%; with NCI-H460 lung it was 87.3%; in the test with HOP-92 NSCLC, 87.5%. Further, the growth in the test on NCI-H522 lung was 86%; in the test with A549/ATCC NSCLC, 80.2%; with 786-0 renal, 87.9%; in the test with COLO 205 colon, 95.1%.

Consider `COC1C/C(=N\O)C2OC(c3ccccc3)OCC2O1` (stereo not given), for which the growth was 101% in the test with NCI-H23 lung; 103% with NCI-H226 lung; 99.9% in the test on NCI-H322M lung; 114% in the test with HOP-62 NSCLC; 112% in the test with NCI-H460 lung; 90.7% in the test with HOP-92 NSCLC. Also, the growth is 97.3% in the test on NCI-H522 lung, 88.3% in the test on A549/ATCC NSCLC, 104% in the test with 786-0 renal and 107% with COLO 205 colon.

Regarding `COc1ccc(S(=O)(=O)NCCNc2nccc(-c3c(-c4cccc(N)c4)nc4sccn34)n2)cc1`, the growth in the test with NCI-H23 lung was 103%; in the test on NCI-H226 lung it was 96.1%; in the test on NCI-H322M lung it was 111%; in the test with HOP-62 NSCLC it was 110%; with NCI-H460 lung, 99.6%; in the test with HOP-92 NSCLC it was 96.2%. The growth with NCI-H522 lung was 91.2%; in the test with A549/ATCC NSCLC, 99.6%; with 786-0 renal it was 99%; in the test with COLO 205 colon, 106%.

Consider `Oc1ccc2c(=S)cc(-c3ccc(Br)cc3)oc2c1O`, for which the growth was -13.7% (active) in the test with NCI-H23 lung; 90.5% with NCI-H226 lung; 10.5% in the test on NCI-H322M lung; 28.7% with HOP-62 NSCLC; 3.24% (active) in the test with NCI-H460 lung; -18.9% (active) in the test with HOP-92 NSCLC. In addition, the growth in the test with NCI-H522 lung is -27% (active); in the test on A549/ATCC NSCLC, 3.47% (active); with 786-0 renal it was 28.1%; in the test on COLO 205 colon, 103%.

On to `CCCCCCCCCCCCCCCCCCSC1=CC(=O)C(OC)=C(OC)C1=O`, for which the growth in the test with NCI-H23 lung is 89.8%; with NCI-H226 lung, 96.7%; in the test with NCI-H322M lung it was 114%; in the test with HOP-62 NSCLC it was 108%; in the test on NCI-H460 lung, 105%; in the test on HOP-92 NSCLC, 56.5%. The growth in the test with NCI-H522 lung is 94.5%; in the test on A549/ATCC NSCLC it was 103%; in the test with 786-0 renal it was 120%; in the test on COLO 205 colon it was 111%.

As for `CCOC(=O)Cc1cnn(C)c1NC(=O)c1ccc(Cl)cc1NC(C)=O`, the growth was 104% with NCI-H23 lung; 98.6% in the test on NCI-H226 lung; 79.1% in the test on NCI-H322M lung; 96.4% in the test on HOP-62 NSCLC; 119% in the test on NCI-H460 lung; 91.4% with HOP-92 NSCLC. Also, the growth in the test on NCI-H522 lung was 95.4%; in the test on A549/ATCC NSCLC, 103%; in the test with 786-0 renal, 98.4%; in the test on COLO 205 colon it was 110%.

As to `CC[C@H](Nc1nc(N)nc(C)c1C#N)c1nc2cccc(NCc3ccc(C(=O)NO)cc3)c2c(=O)n1-c1ccccc1`, the growth was -22.9% (active) in the test on NCI-H23 lung; 24.3% in the test on NCI-H226 lung; 15% in the test on NCI-H322M lung; 9.2% (active) in the test with HOP-62 NSCLC; 3.85% (active) in the test with NCI-H460 lung; -16.7% (active) in the test on HOP-92 NSCLC. For the same molecule, the growth was -37.6% (active) in the test with NCI-H522 lung, 1.14% (active) in the test on A549/ATCC NSCLC, 6.94% (active) in the test on 786-0 renal and -2.48% (active) in the test on COLO 205 colon.

For `CCCCN(CC)CCCCCCCCCCN1CCCc2cc(OC)ccc21`, the growth with NCI-H23 lung is 13.2%; with NCI-H226 lung, 103%; in the test on NCI-H322M lung, 54.2%; in the test on HOP-62 NSCLC, 106%; with NCI-H460 lung it was 28.5%; with HOP-92 NSCLC, 31.8%. Besides, the growth was 38.8% in the test on NCI-H522 lung, 91% in the test with A549/ATCC NSCLC, 60.4% in the test with 786-0 renal and 83.4% with COLO 205 colon.

Source of the values: PubChem BioAssay (NCI).
